{"source": "ChEMBL document CHEMBL4513146", "about": "“CO-ADD screening of Karazin Kharkiv National University (Ukraine) compounds”", "key": {"[1]": {"system": "Klebsiella pneumoniae", "conditions": "Concentration 32 ug.mL-1;; ASSAY_TEST Inhibition of Bacterial Growth; detection method Absorption (OD600); MEDIA CAMHB; plate type 384well; NBS; CORNING #3640; time 18 hr"}, "[2]": {"system": "Candida albicans", "conditions": "Concentration 32 ug.mL-1; ASSAY_TEST Inhibition of Fungal Growth; detection method Absorption (OD530)"}, "[3]": {"system": "Cryptococcus neoformans", "conditions": "Concentration 32 ug.mL-1; ASSAY_TEST Inhibition of Fungal Growth; detection method Resazurin; Absorption (OD600-OD570); plate type 384well; NBS; CORNING #3640"}}, "note": "Measured potencies and affinities stand elsewhere."}
{"smiles": "O=c1n(Cc2cccc(Br)c2)nc2ccc(-c3ccccc3)nn12", "values": [{"measurement": "Inhibition", "setting": "[1]", "value": 10.27, "unit": "%"}, {"measurement": "Inhibition", "setting": "[2]", "value": 5.28, "unit": "%"}, {"measurement": "Inhibition", "setting": "[3]", "value": -13.38, "unit": "%"}]}
{"smiles": "COc1ccc(-c2cc3c4nnc(SCC(=O)Nc5ccccc5C(F)(F)F)n4ccn3n2)cc1", "values": [{"measurement": "Inhibition", "setting": "[1]", "value": 8.66, "unit": "%"}, {"measurement": "Inhibition", "setting": "[2]", "value": 3.79, "unit": "%"}, {"measurement": "Inhibition", "setting": "[3]", "value": -13.07, "unit": "%"}]}
{"smiles": "Cc1ccc(NC(=O)Cn2nc3c4cc(-c5ccc(C)c(C)c5)nn4ccn3c2=O)c(C)c1", "values": [{"measurement": "Inhibition", "setting": "[1]", "value": -6.92, "unit": "%"}, {"measurement": "Inhibition", "setting": "[2]", "value": -0.38, "unit": "%"}, {"measurement": "Inhibition", "setting": "[3]", "value": -15.91, "unit": "%"}]}
{"smiles": "COc1ccccc1NC(=O)Cn1nc2c(SCc3ccc(Cl)cc3)nccn2c1=O", "values": [{"measurement": "Inhibition", "setting": "[1]", "value": 9.59, "unit": "%"}, {"measurement": "Inhibition", "setting": "[2]", "value": 1.74, "unit": "%"}, {"measurement": "Inhibition", "setting": "[3]", "value": -17.01, "unit": "%"}]}
{"smiles": "CC(C)Cn1c(=O)c2sccc2n2c(=O)n(Cc3ccc(N4CCCC4=O)cc3)nc12", "values": [{"measurement": "Inhibition", "setting": "[1]", "value": 9.72, "unit": "%"}, {"measurement": "Inhibition", "setting": "[2]", "value": 1.08, "unit": "%"}, {"measurement": "Inhibition", "setting": "[3]", "value": -27.68, "unit": "%"}]}
{"smiles": "Cc1ccc(Cn2c(=O)c3ccccc3n3c(=O)n(CC#N)nc23)cc1", "values": [{"measurement": "Inhibition", "setting": "[1]", "value": 6.47, "unit": "%"}, {"measurement": "Inhibition", "setting": "[2]", "value": -0.23, "unit": "%"}, {"measurement": "Inhibition", "setting": "[3]", "value": -25, "unit": "%"}]}
{"smiles": "CCOc1ccc(-n2ccn3c(SCC(=O)Nc4ccc(Cl)cc4)nnc3c2=O)cc1", "values": [{"measurement": "Inhibition", "setting": "[1]", "value": 5.78, "unit": "%"}, {"measurement": "Inhibition", "setting": "[2]", "value": 3.69, "unit": "%"}, {"measurement": "Inhibition", "setting": "[3]", "value": -6.67, "unit": "%"}]}
{"smiles": "O=C(CSc1nnc2c3cc(-c4ccccc4)nn3ccn12)NCc1ccc(Cl)cc1", "values": [{"measurement": "Inhibition", "setting": "[1]", "value": 14.11, "unit": "%"}, {"measurement": "Inhibition", "setting": "[2]", "value": 6.05, "unit": "%"}, {"measurement": "Inhibition", "setting": "[3]", "value": -28.72, "unit": "%"}]}
{"smiles": "Cn1c(=O)c2ccc(C(=O)NC3CCCCC3)cc2n2c(=O)n(Cc3cccc(C(F)(F)F)c3)nc12", "values": [{"measurement": "Inhibition", "setting": "[1]", "value": 16.04, "unit": "%"}, {"measurement": "Inhibition", "setting": "[2]", "value": 1.42, "unit": "%"}, {"measurement": "Inhibition", "setting": "[3]", "value": -24.7, "unit": "%"}]}
{"smiles": "CSc1ccc(CNC(=O)CCc2nnc3c(N4CCCCC4)nc4ccccc4n23)cc1", "values": [{"measurement": "Inhibition", "setting": "[1]", "value": 12.88, "unit": "%"}, {"measurement": "Inhibition", "setting": "[2]", "value": 3.51, "unit": "%"}, {"measurement": "Inhibition", "setting": "[3]", "value": -30.87, "unit": "%"}]}
{"smiles": "O=C(Cn1nc2c(SC3CCCCC3)nccn2c1=O)Nc1ccc(F)cc1", "values": [{"measurement": "Inhibition", "setting": "[1]", "value": 10.22, "unit": "%"}, {"measurement": "Inhibition", "setting": "[2]", "value": 0.1, "unit": "%"}, {"measurement": "Inhibition", "setting": "[3]", "value": -30.85, "unit": "%"}]}
{"smiles": "CCCNC(=O)CSc1nnc2c(=O)n(-c3ccc(F)cc3)ccn12", "values": [{"measurement": "Inhibition", "setting": "[1]", "value": 12.9, "unit": "%"}, {"measurement": "Inhibition", "setting": "[2]", "value": 2.11, "unit": "%"}, {"measurement": "Inhibition", "setting": "[3]", "value": -15.58, "unit": "%"}]}
{"smiles": "O=c1n(Cc2nc(-c3ccc(Cl)cc3)no2)nc2ccc(-c3ccccc3)nn12", "values": [{"measurement": "Inhibition", "setting": "[1]", "value": 13.55, "unit": "%"}, {"measurement": "Inhibition", "setting": "[2]", "value": 2.36, "unit": "%"}, {"measurement": "Inhibition", "setting": "[3]", "value": -20.52, "unit": "%"}]}
{"smiles": "O=C(CSc1nnc2c3cc(-c4ccc(F)cc4)nn3ccn12)NCc1ccc(Cl)cc1", "values": [{"measurement": "Inhibition", "setting": "[1]", "value": 0.77, "unit": "%"}, {"measurement": "Inhibition", "setting": "[2]", "value": 7.94, "unit": "%"}, {"measurement": "Inhibition", "setting": "[3]", "value": -17.49, "unit": "%"}]}
{"smiles": "O=C(CSc1nc2ccccc2n2cnnc12)Nc1cc(C(F)(F)F)ccc1Cl", "values": [{"measurement": "Inhibition", "setting": "[1]", "value": 4.72, "unit": "%"}, {"measurement": "Inhibition", "setting": "[2]", "value": 15.89, "unit": "%"}, {"measurement": "Inhibition", "setting": "[3]", "value": -19.78, "unit": "%"}]}
{"smiles": "CCc1ccccc1Sc1nccn2c(=O)n(CC(=O)NCc3cccs3)nc12", "values": [{"measurement": "Inhibition", "setting": "[1]", "value": -0.44, "unit": "%"}, {"measurement": "Inhibition", "setting": "[2]", "value": 4.04, "unit": "%"}, {"measurement": "Inhibition", "setting": "[3]", "value": -9.94, "unit": "%"}]}
{"smiles": "CCc1ccccc1Sc1nccn2c(=O)n(CC(=O)Nc3cccc(Br)c3)nc12", "values": [{"measurement": "Inhibition", "setting": "[1]", "value": 8.38, "unit": "%"}, {"measurement": "Inhibition", "setting": "[2]", "value": 2.9, "unit": "%"}, {"measurement": "Inhibition", "setting": "[3]", "value": -6.91, "unit": "%"}]}
{"smiles": "Cc1ccc(NC(=O)Cn2nc3ccc(SC(C)C)nn3c2=O)cc1F", "values": [{"measurement": "Inhibition", "setting": "[1]", "value": 6.4, "unit": "%"}, {"measurement": "Inhibition", "setting": "[2]", "value": 5.51, "unit": "%"}, {"measurement": "Inhibition", "setting": "[3]", "value": -6.87, "unit": "%"}]}
{"smiles": "Cc1[nH]c2ccccc2c1C(=O)CSc1nnc2c(=O)n(-c3ccccc3)ccn12", "values": [{"measurement": "Inhibition", "setting": "[1]", "value": 21.07, "unit": "%"}, {"measurement": "Inhibition", "setting": "[2]", "value": 0.47, "unit": "%"}, {"measurement": "Inhibition", "setting": "[3]", "value": -10.08, "unit": "%"}]}
{"smiles": "CCc1nnc2ccc(S(=O)(=O)N(Cc3ccc(OC)cc3)c3cccc(F)c3)cn12", "values": [{"measurement": "Inhibition", "setting": "[1]", "value": 4.14, "unit": "%"}, {"measurement": "Inhibition", "setting": "[2]", "value": 4.82, "unit": "%"}, {"measurement": "Inhibition", "setting": "[3]", "value": -8.59, "unit": "%"}]}
{"smiles": "Cc1ccc(C)c(-c2cc3c4nnc(CCC(=O)NCCc5ccc(Cl)cc5)n4ccn3n2)c1", "values": [{"measurement": "Inhibition", "setting": "[1]", "value": 12.88, "unit": "%"}, {"measurement": "Inhibition", "setting": "[2]", "value": 1.56, "unit": "%"}, {"measurement": "Inhibition", "setting": "[3]", "value": -40.65, "unit": "%"}]}
{"smiles": "Cc1nnc2c(S(=O)(=O)N(Cc3ccccc3)c3ccc(C(C)C)cc3)cccn12", "values": [{"measurement": "Inhibition", "setting": "[1]", "value": 8.51, "unit": "%"}, {"measurement": "Inhibition", "setting": "[2]", "value": -1.81, "unit": "%"}, {"measurement": "Inhibition", "setting": "[3]", "value": -8.23, "unit": "%"}]}
{"smiles": "CCOc1ccc(-n2ccn3c(SC(CC)C(=O)Nc4cc(F)ccc4F)nnc3c2=O)cc1", "note": "(stereo unspecified)", "values": [{"measurement": "Inhibition", "setting": "[1]", "value": 11.22, "unit": "%"}, {"measurement": "Inhibition", "setting": "[2]", "value": 0.62, "unit": "%"}, {"measurement": "Inhibition", "setting": "[3]", "value": -9.91, "unit": "%"}]}
{"smiles": "O=c1c2nnc(-c3ccc([N+](=O)[O-])cc3)n2ccn1-c1ccc(F)c(F)c1", "values": [{"measurement": "Inhibition", "setting": "[1]", "value": 12.52, "unit": "%"}, {"measurement": "Inhibition", "setting": "[2]", "value": 2.2, "unit": "%"}, {"measurement": "Inhibition", "setting": "[3]", "value": -9.46, "unit": "%"}]}
{"smiles": "COc1ccc(-c2cc3c4nnc(SCC(=O)Nc5ccc(C#N)cc5)n4ccn3n2)cc1", "values": [{"measurement": "Inhibition", "setting": "[1]", "value": 5.83, "unit": "%"}, {"measurement": "Inhibition", "setting": "[2]", "value": 1.48, "unit": "%"}, {"measurement": "Inhibition", "setting": "[3]", "value": -17.71, "unit": "%"}]}
{"smiles": "CCCCc1ccc(NC(=O)CSc2nc3ccccc3n3c(CC)nnc23)cc1", "values": [{"measurement": "Inhibition", "setting": "[1]", "value": 13.43, "unit": "%"}, {"measurement": "Inhibition", "setting": "[2]", "value": 1.28, "unit": "%"}, {"measurement": "Inhibition", "setting": "[3]", "value": -16.72, "unit": "%"}]}
{"smiles": "O=c1n(Cc2ccc(Cl)cc2)nc2ccc(-c3ccccc3)nn12", "values": [{"measurement": "Inhibition", "setting": "[1]", "value": 18.04, "unit": "%"}, {"measurement": "Inhibition", "setting": "[2]", "value": 2.75, "unit": "%"}, {"measurement": "Inhibition", "setting": "[3]", "value": -18.7, "unit": "%"}]}
